A short description of test [1]: CCTE_Mundy_HCI_Cortical_NOG_NeuriteLength: CCTE's Neurite Outgrowth Assay in rat cortical cells for Neurite Length, Mundy Lab (AID 2284213).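 For AC50: neurites imaged about 48 to 50 h after chemical exposure began.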 Put shortly: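 First, rat primary cortical cells were plated and, 2 h later, given test chemical as a 1/10 dilution. Finally, βIII-tubulin immunostaining enabled automated imaging of neurite length.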
Test [2] in a line: CCTE_Mundy_HCI_Cortical_Synap_Neur_Matur_NeuriteLength: CCTE's Synaptogenesis and Neurite Maturation Assay in rat cortical cells for Neurite Length, Mundy Lab (AID 2284214). Summed up:
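Neurite length quantified by automated high-content imaging of MAP2, synaptophysin and Hoechst staining. Rat cortical cells received chemical from DIV 7 to DIV 12 […], glial growth arrested by AraC at DIV 5; DMSO baseline.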

The nature of test [3]: CCTE_Mundy_HCI_Cortical_Synap_Neur_Matur_NeuriteSpotCountPerNeuron: CCTE's Synaptogenesis and Neurite Maturation Assay in rat cortical cells for Neurite Spot Count per Neuron Count, Mundy Lab (AID 2284215). Summed up: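 High-content imaging counts synaptophysin puncta along MAP2-labelled neurites per neuron after chemical exposure of rat cortical cells from DIV 7 to termination at DIV 12 (AraC added DIV 5). Loss of signal relative to DMSO.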

Test [4] can be described thus: CCTE_Mundy_HCI_Cortical_Synap_Neur_Matur_SynapseCount: CCTE's Synaptogenesis and Neurite Maturation Assay in rat cortical cells for Synapse Count, Mundy Lab (AID 2284218). Summed up:
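High-content imaging of synaptophysin puncta per MAP2-positive neuron (Hoechst nuclei) in rat cortical cells exposed DIV 7–12 after glial arrest with AraC at DIV 5; decrease relative to DMSO scored.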

A short description of test [5]: CCTE_Mundy_HCI_Cortical_Synap_Neur_Matur_CellBodySpotCount: CCTE's Synaptogenesis and Neurite Maturation Assay in rat cortical cells for Cell Body Spot Count, Mundy Lab (AID 2284223). Summed up: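 High-content imaging counts synaptophysin puncta on neuronal cell bodies per neuron after MAP2/synaptophysin immunostaining. Rat primary cortical cells, glia arrested with AraC at DIV 5, were exposed DIV 7–12; signal decrease measured against DMSO.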

Test [6] in a line: CCTE_Mundy_HCI_hNP1_Pro_ResponderAvgInten: CCTE's Proliferation Assay in human neuroprogenitor cells, Mundy Lab (AID 2284224; active = hit-call score of the fitted dose curve at least 0.9, where 1 is the maximum). Summed up: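 Proliferation was scored as BrdU labelling intensity in human neural progenitors derived from WA09 embryonic cells, measured 26.25 hours after chemical dosing. Activity was fitted relative to DMSO.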
The nature of test [7]: BSK_BT_PBMCCytotoxicity: PBMC Cytotoxicity Assessment in the BioMAP Diversity Plus: BT Assay (AID 2284225).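 Note: PBMC viability measured by Alamar Blue dye reduction fluorescence.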 The settings on record: primary human B cells with PBMC. Put shortly: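 Viability by Alamar Blue reduction (6 h, ex/em 546/580 nm) after 90 h culture of SEB/TSST-1-activated PBMC (20 ng/mL each) given compound 1 h before activation. DMSO served as baseline for curve fitting.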

Read-out in test [8]: Secreted IgG (sIgG), gene 3500
The test can be described thus: BSK_BT_sIgG: BioMAP Diversity Plus: BT Assay for Secreted IgG (sIgG) Biomarker Activity (AID 2284226). The following applies: primary human B cells with PBMC. Summed up: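 ELISA quantitation of secreted IgG from human B cells co-cultured with PBMC, sampled 24 h post-dosing. Values fitted relative to DMSO vehicle as baseline, positive fitting direction.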

Test [9] in a line: BSK_BT_Bcell_Proliferation: Viability Assessment in the BioMAP Diversity Plus: BT Assay for B cell Proliferation (AID 2284227). The following applies: primary human B cells with PBMC. Put shortly: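 Human B cells co-cultured with PBMC were dosed with test chemicals and relative cell number was quantified by SRB staining at 72 h. Cells were fixed in 10% TCA, stained with 0.1% SRB and read at 560 nm. Activity was fitted in the positive direction against DMSO.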

Read-out in test [10]: Interleukin 6 (IL6), IL6 (gene 3569)
The test can be described thus: BSK_BT_xIL6: BioMAP Diversity Plus: BT Assay for Interleukin 6 (IL6) Biomarker Activity (AID 2284228). The settings on record: primary human B cells with PBMC. Put shortly:
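Secreted IL-6 in the primary human B cell plus PBMC system, measured by Luminex at 24 h post-chemical, DMSO as baseline. Alamar Blue viability: 75,000 cells/well, chemical 1 h before SEB/TSST-1 (20 ng/mL each), 90 h, then 6 h dye.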

Read-out in test [11]: Interleukin 17A (IL17A), IL17A (gene 3605)
Nature of the test: BSK_BT_xIL17A: BioMAP Diversity Plus: BT Assay for Interleukin 17A (IL17A) Biomarker Activity (AID 2284229). The settings on record: primary human B cells with PBMC. Summed up:
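Luminex xMAP quantification of secreted IL-17A after 24 h chemical exposure of a primary human B cell/PBMC co-culture. Signal increases fitted relative to DMSO negative control.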

Read-out in test [12]: Tumor necrosis factor (Homo sapiens) (UniProt P01375)
The test can be described thus: BSK_BT_xTNFa: BioMAP Diversity Plus: BT Assay for Tumor necrosis factor alpha (TNF-alpha) Biomarker Activity (AID 2284230). The following applies: primary human B cells with PBMC. Summed up: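 B cells with PBMC in co-culture, dosed and sampled at 24 h; secreted TNF-alpha measured by Luminex xMAP bead assay. Activity fitted in the gain direction against DMSO as negative control and baseline.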

Read-out in test [13]: Vascular cell adhesion molecule 1 (VCAM1), VCAM1 (gene 7412)
Nature of the test: BSK_MyoF_VCAM1: BioMAP Diversity Plus: MyoF Assay for Vascular cell adhesion molecule 1 (VCAM1) Biomarker Activity (AID 2284231). The following applies: primary human lung fibroblasts. Summed up: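 ELISA readout of VCAM-1 on human lung fibroblast cultures 24 hours after dosing, analyzed for signal gain relative to DMSO. Overt cytotoxicity was checked by sulforhodamine B total-protein staining in parallel cultures.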

A short description of test [14]: UKN4_HCS_LUHMES_cell_viability: Viability Assessment in the University of Konstanz (UKN) Leist Lab Neurite Outgrowth Assay in human LUHMES cells (UKN4) (AID 2284232). Summed up:
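Viability was read by high-content imaging of calcein-AM/H-33342-stained cells after 24 h toxicant exposure, staining included. Cells: human LUHMES on day 2 of dopaminergic differentiation, dosed shortly after attachment; DMSO baseline, bidirectional curve fitting.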

Test [15] in a line: UKN2_HCS_IMR90_cell_viability: Viability Assessment in the University of Konstanz (UKN) Leist Lab Neural Crest Cell Migration Assay in human induced IMR90 Pluripotent Stem Cells (UKN2) (AID 2284233).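 Note: cells exposed to compound for 24 h after a 24 h migration phase.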 Summed up:
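After calcein-AM/Hoechst staining, viability is quantified by high-content fluorescence imaging, relative to DMSO, in iPSC (IMR90)-derived neural crest cells. Exposure lasts 24 h, starting after a 24 h migration period on PLO/laminin/fibronectin coating.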

A short description of test [16]: TAMU_PeakParms_SingleDonor1434_Chronotropy: Texas A&M University (TAMU) 1.5-hr Human Induced Pluripotent Stem Cell (iPSC)-derived Cardiomyocytes Calcium (Ca+2) Flux Assay for Cardiotoxicity: Chronotropy (changes in peak frequency) (AID 2284217). The following applies: actives raise or lower the signal. Summed up:
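iPSC-derived cardiomyocytes (single donor 1434) dosed at 0.2, 1, 10 and 100 uM in 0.5% DMSO for 1.5 h at 37C; Ca2+ dye fluorescence gave average beat frequency. Zero-beat points removed; bidirectional fit versus DMSO, POD as EC05.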

Test [17] can be described thus: TAMU_HCS_1.5hr_SingleDonor1434_Cytotoxicity: Cytotoxicity Assessment using High-content Screening (HCS) Fluorescent Imaging for the Texas A&M University (TAMU) 1.5-hr Human Induced Pluripotent Stem Cell (iPSC)-derived Cardiotoxicity Assay (AID 2284234; active = hit-call score of the fitted dose curve at least 0.9, where 1 is the maximum). Summed up:
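Nuclear counts from Hoechst 33342 imaging define cytotoxicity here, with EC10 (10% cell-count loss relative to DMSO) as point of departure. iPSC cardiomyocytes received 0.2-100 uM test chemical in 0.5% DMSO for 1.5 h at 37 C.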

A short description of test [18]: TAMU_PeakParms_SingleDonor1434_QT: Texas A&M University (TAMU) 1.5-hr Human Induced Pluripotent Stem Cell (iPSC)-derived Cardiomyocytes Calcium (Ca+2) Flux Assay for Cardiotoxicity: QT (decay-rise ratio) (AID 2284235; active = hit-call score of the fitted dose curve at least 0.9, where 1 is the maximum). Put shortly: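 Decay/rise ratio of calcium-flux fluorescence scored after 90 min exposure (37C) of donor 1434 iPSC cardiomyocytes to 0.2–100 uM (0.5% DMSO). Beat-cessation and severe-notch points removed; POD is EC05, a 5% rise over DMSO.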

Values joined by “and” are separate entries in the source; they are usually repeats but may differ in a detail not shown here. Equal entries are not always repeated. Records with an inconclusive call do not appear. A structure can be active in one record and inactive in another. Active and inactive are the calls of the source. Rule for the calls, unless noted: active = hit-call score of the fitted dose curve at least 0.9, where 1 is the maximum; inactive = score below 0.9.

Usually AC50 stands for the concentration at which the activity in the assay is half-maximal.

Tumor necrosis factor (Homo sapiens), sequence (P01375 whole entry, looked up): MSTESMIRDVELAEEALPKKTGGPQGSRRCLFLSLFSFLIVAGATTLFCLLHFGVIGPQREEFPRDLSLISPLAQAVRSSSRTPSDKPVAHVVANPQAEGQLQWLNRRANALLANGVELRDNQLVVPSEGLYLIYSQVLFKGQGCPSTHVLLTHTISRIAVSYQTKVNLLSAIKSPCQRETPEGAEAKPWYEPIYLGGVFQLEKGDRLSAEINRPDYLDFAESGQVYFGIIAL

As for `O=C(O)C(F)(F)C(F)(F)C(F)(F)C(F)(F)C(F)(F)C(F)(F)C(F)(F)F`, the compound was called inactive in [1], in test [2], in test [3], in test [4], in [5] and in test [6]. The result in [7], in test [8], in test [9], in test [10], in test [11] and in test [12] was inactive. The outcome in [13] and in test [15] was inactive. Besides, the AC50 in test [7] was 30 µM (active); in test [9], 24 µM (active); in [12] it was 5.95 µM (active); in test [14] it was 89.4 µM (active).

As for `CCC(C)(C)C(=O)OC1=C(c2ccc(Cl)cc2Cl)C(=O)OC12CCCCC2`, the compound was called inactive in test [1], in test [2], in test [3], in test [4], in [5] and in test [6]. In addition, the outcome in test [14] was inactive.

Regarding `O=S(=O)(O)C(F)(F)C(F)(F)C(F)(F)C(F)(F)C(F)(F)C(F)(F)C(F)(F)C(F)(F)F`, the result in [1], in test [2], in test [3], in test [4], in test [5] and in test [7] was inactive. Further, the result in test [8], in test [9], in test [10], in test [11], in test [12] and in test [13] was inactive. For the same compound, the AC50 in [7] is 24 µM (active) and 33.9 µM (active); in test [9], 19.5 µM (active); in [14] it was 20.4 µM (active).

Regarding `O=S1OCC2C(CO1)C1(Cl)C(Cl)=C(Cl)C2(Cl)C1(Cl)Cl` (configuration not stated), the AC50 in test [1] is 23.8 µM (active); in [3], 15 µM (active); in [16], 4.73 µM (active); in test [4], 19.6 µM (active); in test [5], 23.4 µM (active); in [6], 23 µM (active). Also, the AC50 is 18.7 µM (active) in test [14] and 14.8 µM (active) in test [15]. The compound was classed as inactive in [17] and in test [18].

With `O=C(O)COc1ccc(Cl)cc1Cl`, the result in [1], in [2], in [3], in [4], in [6] and in [15] was inactive.

For the compound `COP(=S)(OC)Oc1ccc([N+](=O)[O-])cc1`, the values for the AC50 in test [1], in test [2] and in test [3] were 23.7 µM (active), 15 µM (active) and 15 µM (active), respectively. In addition, the result in test [4], in test [5] and in test [14] was inactive.

As to `CN1CSC(=S)N(C)C1`, the result in test [16] and in test [18] was inactive.

In the case of `CC(C)N(C(=O)COc1nnc(C(F)(F)F)s1)c1ccc(F)cc1`, the compound was called inactive in test [1], in test [2], in test [3], in test [4], in [5] and in test [6]. Further, the outcome in [14] and in test [15] was inactive.

(Values after PubChem BioAssay (EPA / NIEHS).)
